Bioassay records deposited in PubChem by several laboratories.
mHtt clearance: compounds clearing mutant huntingtin protein. HeLa Exon1htt(103Q)mCFP, aggregate imaging; zero = plate's median compound well. inhibition, % at 1.5 µM. hit rate 0.42% among 47,000. AID 853;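 active means inhibition of aggregate fluorescence above about 70%, also judged a hit by eye on the cell image, limit read from the data, passing the limit was not always enough; inconclusive means no rule stated for this call; inactive means not judged a hit on image review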;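 further: cells exposed to compound for three days before fixation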
M1 antagonist: blocks the rat M1 muscarinic receptor response to acetylcholine; B-score at 10 µM; hit rate 3.4% among 64,000; CHO-M1 cells, Fluo-4 calcium, ACh EC80 antagonist mode; stronger effect = lower value; AID 628;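 active means calcium fluorescence response, raw or row-and-column corrected B-score, differing from the plate sample mean either way at a set confidence level, mostly lower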
WNV protease inh: blocks West Nile virus NS2B-NS3 protease activity. hit rate 0.18% among 65,000. P06935. WNV NS2B-NS3 protease, fluorogenic substrate Ex360/Em465; stronger effect = lower value. z-score (test concentration not listed). AID 577; in the data active means z-score below about -3
M1 ag: activates the M1 muscarinic receptor; CHO-M1 cells, Fluo-4 calcium fluorescence, agonist mode; stronger effect = higher value; AID 626; hit rate 3% among 64,000; B-score at 10 µM;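 active means fluorescence rise, raw or as B-score row- and column-corrected plate score, outside the 99.7% band of its plate's samples, either direction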
D1 allo mod: allosteric modulators of human D1 dopamine receptor; HEK293 D1, CRE-luciferase, dopamine EC30 potentiation; actives deviate in either direction; B-score at 10 µM; hit rate 5.9% among 58,000; AID 641;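 active means luminescence count or its row- and column-corrected plate score outside the 99.7% band of the plate's sample wells, on either side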
M1 agonist conf: rat M1 muscarinic agonism, confirmation. AID 1488. fluorescence change (max-min) at 10 µM. hit rate 19% among 1,700. shares compounds with M1 ag. CHO-M1 cells, Fluo-4 calcium fluorescence, agonist mode; actives lie on both sides;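 active means fluorescence change differs from the solvent-only DMSO control mean at a set confidence level in both duplicate runs; inconclusive means differs from solvent-only control mean in just one of two runs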;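 further: an EC20 dose of acetylcholine follows compound addition during the same imaging run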
M4 agonist ctr: counter-screen for M1 agonists: activity at rat M4 receptor. shares compounds with M1 ag. CHO M4/Gqi5 cells, Fluo-4 calcium fluorescence, agonist mode; actives lie on both sides. fluorescence change (max-min) at 10 µM. hit rate 9% among 1,700. AID 1741;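 active means fluorescence change differing from the plate's solvent-only control wells at 99.7% confidence in both duplicates, whether higher or lower; inconclusive means differs from solvent controls in only one of two duplicates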
Target sequence (P08485 whole entry, looked up): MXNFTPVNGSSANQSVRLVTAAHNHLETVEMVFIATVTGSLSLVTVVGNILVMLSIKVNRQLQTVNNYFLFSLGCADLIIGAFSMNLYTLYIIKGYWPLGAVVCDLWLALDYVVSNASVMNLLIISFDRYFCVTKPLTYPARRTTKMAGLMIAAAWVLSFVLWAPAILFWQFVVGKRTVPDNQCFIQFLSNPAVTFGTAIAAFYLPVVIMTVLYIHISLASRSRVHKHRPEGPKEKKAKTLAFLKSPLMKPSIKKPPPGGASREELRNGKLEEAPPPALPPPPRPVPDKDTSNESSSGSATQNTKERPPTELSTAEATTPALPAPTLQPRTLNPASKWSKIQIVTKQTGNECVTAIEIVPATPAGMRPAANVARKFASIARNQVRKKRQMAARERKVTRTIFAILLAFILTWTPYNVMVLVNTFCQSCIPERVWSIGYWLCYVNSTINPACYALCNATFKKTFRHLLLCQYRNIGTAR
Each line names hits and unclear results; the compound was inactive in the other large screens (follow-up assays come after a bar, where shown). Shown are actives, neighbours in structure and some others; about 8.9% of the full set was active somewhere.

CCCCCC(=O)Nc1cccc(-c2nc3ncccc3o2)c1	M1 ag 3.98 | M1 agonist conf inactive | M4 agonist ctr inactive
O=C(CN1CCN(c2ccc(F)cc2)CC1)c1ccc2c(c1)OCO2	none (no result: mHtt clearance)
CCOC(=O)CN(C(=O)CSc1nnc(CNc2ccc(C)cc2C)o1)c1ccccc1	none
CN1C(=O)C2(c3ccccc31)C1CCCC=C1C(C#N)=C(N)C2(C#N)C#N (stereo not given)	none (no result: D1 allo mod)
CC1CCN(c2nc(-c3ccco3)c3c(c2C#N)CC(C)(C)OC3)CC1	M1 ag 4.5 (no result: mHtt clearance) | M1 agonist conf inactive | M4 agonist ctr inactive
Cn1c(=O)c(NCCO)c2c3c(cccc31)C(=O)c1ccccc1-2	M1 antagonist -13, M1 ag 388 | M1 agonist conf 3131 | M4 agonist ctr 2588
CCOC(=O)c1cccc(NS(=O)(=O)c2ccc(NC(C)=O)cc2)c1	none (no result: M1 antagonist, WNV protease inh, M1 ag, D1 allo mod)
CCOC(=O)c1ccc(NC(=O)CC2C(=O)N(c3ccc(F)cc3)C(=O)N2CCC(C)C)cc1 (stereo not given)	none (no result: M1 antagonist, WNV protease inh, M1 ag, D1 allo mod)
Cc1cc(/C=N/n2cnnc2)c(C)n1-c1cc(Cl)ccc1Cl	none (no result: mHtt clearance)
CCCCc1cc(O)c(CCCC)c(O)c1	M1 antagonist -3.3, M1 ag 37 | M1 agonist conf 275 | M4 agonist ctr 320
Cc1ccc2cc(C#N)c(N3CCCN(C(=O)C4CCCO4)CC3)nc2c1C (stereo not given)	M1 ag 4.1 (no result: mHtt clearance) | M1 agonist conf inactive | M4 agonist ctr inactive
Cc1ccc2[nH]c3c(NCc4ccco4)ncnc3c2c1	M1 ag 8.49, D1 allo mod -3.64 | M1 agonist conf inactive | M4 agonist ctr inactive
CN(CC(O)COc1ccc(OCC(O)CN(C)C2CCCCC2)cc1)C1CCCCC1 (stereo not given)	none (no result: mHtt clearance)
CCCCOc1ccc(S(=O)(=O)Nc2cccnc2)cc1	M1 ag 4.89 | M1 agonist conf inactive | M4 agonist ctr inconclusive
CCOc1ccc(Nc2nc(Cc3nnc(SCC(=O)NCC4CCCO4)n3C)cs2)cc1 (stereo not given)	none (no result: D1 allo mod)
COC(=O)CNC(=O)COC(=O)C(Cc1ccccc1)NC(=O)c1ccco1 (stereo not given)	none
CCn1c(CSc2nc(C)cc(C)n2)nnc1SCC(=O)N1CCCc2ccccc21	none (no result: mHtt clearance)
CCOC(=O)N1CCN(C(=O)C2CCN(C(=O)c3cc4sccc4n3CC)CC2)CC1	M1 ag 3.8 (no result: mHtt clearance) | M1 agonist conf inactive | M4 agonist ctr inactive
O=C(Nc1ccc(SC(F)F)cc1)c1ccc2nccnc2c1	M1 antagonist -0.93, M1 ag 3.8 | M1 agonist conf inactive | M4 agonist ctr inactive
CCC(C(=O)OC)n1cnc2c(nnn2-c2ccc(OC)cc2)c1=O (stereo not given)	M1 ag 4.3 | M1 agonist conf inactive | M4 agonist ctr inactive
O=C(CSc1nnc(-c2ccccn2)n1Cc1ccccc1)Nc1ccc2c(c1)OCO2	none
CN1CCc2c(sc3c2C(=O)NC(c2ccc(-c4cccc(Cl)c4)o2)N3)C1 (stereo not given)	M1 ag 14 (no result: mHtt clearance, D1 allo mod) | M1 agonist conf inactive | M4 agonist ctr inactive
CSc1cccc(NS(=O)(=O)c2cccs2)c1	M1 ag 2.8 | M1 agonist conf -28 | M4 agonist ctr inactive
COCCn1nnnc1C(c1cccc(OC)c1OC)N1CCN(C2CCCCC2)CC1 (stereo not given)	M1 ag 18 | M1 agonist conf inconclusive | M4 agonist ctr inactive
CCCS(=O)(=O)c1nc(S(=O)(=O)c2ccc(C)cc2)c(NCCCN2CCOCC2)s1	M1 ag 2.5 (no result: mHtt clearance, D1 allo mod) | M1 agonist conf inactive | M4 agonist ctr inconclusive
O=C(O)c1ccccc1NCN1C(=O)C2CC=C(Cl)CC2C1=O (stereo not given)	M1 ag -2.2 | M1 agonist conf -26 | M4 agonist ctr inconclusive
CC(c1ccccc1)N1C(=O)CC(Sc2ncccc2C(=O)O)C1=O (stereo not given)	none
N#CC1=C(N)Oc2n[nH]c(-c3ccccc3)c2C1c1ccncc1 (stereo not given)	none
CCc1nc(N)c(C#N)c(-c2ccccc2OC)c1C	none
COC(=O)C1=C(C)NC(=O)CC1c1cccc(Cl)c1Cl (stereo not given)	M1 ag 3.8 (no result: mHtt clearance) | M1 agonist conf inconclusive | M4 agonist ctr inactive
O=C(NCCCN1CCOCC1)c1cc(-c2ccc(Br)cc2)on1	M1 ag 2.25 | M1 agonist conf inconclusive | M4 agonist ctr inactive
CCOC(=O)C(CC)n1cnc2c(cnn2-c2ccc(Cl)cc2)c1=O (stereo not given)	M1 antagonist -6.2, M1 ag 55 (no result: mHtt clearance, D1 allo mod) | M1 agonist conf inactive | M4 agonist ctr inactive
CCOC(=O)Cc1csc(NC(=O)c2ccc3c(c2)OCO3)n1	M1 ag -2.35 | M1 agonist conf inactive | M4 agonist ctr inconclusive
O=C(Nc1nccs1)C12CC3CC(C1)CC(C(=O)Nc1nccs1)(C3)C2	M1 ag 4.03 | M1 agonist conf inconclusive | M4 agonist ctr inactive
CCOC(=O)c1sc(N(C)C)nc1-c1ccccc1	none (no result: M1 antagonist, WNV protease inh, M1 ag, D1 allo mod)
C=CCNS(=O)(=O)c1cccc2cc(C(=O)O)c(O)cc12	M1 ag 3.6 | M1 agonist conf inactive | M4 agonist ctr inactive
CC1CCCCN1C(=O)CSCC(=O)Nc1nc(-c2cccs2)cs1 (stereo not given)	M1 ag 7.96 (no result: mHtt clearance, D1 allo mod) | M1 agonist conf inactive | M4 agonist ctr inactive
CC1(C)Cc2c(C#N)c(N3CCOCC3)nc(Cc3ccccc3)c2CO1	M1 ag 4.2 (no result: D1 allo mod) | M1 agonist conf inactive | M4 agonist ctr inconclusive
COc1ccccc1Cn1c2nc3ccccc3nc2c2c(=O)n(CC(C)C)cnc21	none (no result: mHtt clearance, D1 allo mod)
COc1ccccc1Oc1ccc(S(=O)(=O)NCc2ccccn2)cc1	M1 ag 12 | M1 agonist conf inconclusive | M4 agonist ctr inconclusive
O=c1[nH]c(Nc2ccccc2)cc2ccccc12	M1 ag 5.5 | M1 agonist conf inconclusive | M4 agonist ctr inactive
O=C(CN(Cc1ccc2c(c1)OCO2)C(=O)CNS(=O)(=O)c1ccccc1)NCc1ccco1	none (no result: D1 allo mod)
CC1CCCN(C(=O)CSCC(=O)Nc2nc(-c3cccs3)cs2)C1 (stereo not given)	M1 ag 6.82 (no result: mHtt clearance) | M1 agonist conf inactive | M4 agonist ctr inactive
CCOC(=O)Cc1csc(NC(=O)CSc2ncnc3c2cnn3-c2ccccc2Cl)n1	M1 ag 10.7 (no result: mHtt clearance) | M1 agonist conf inactive | M4 agonist ctr inactive
COc1ccc(C)cc1NC(=O)CSc1nnc(-c2ccc(C)cc2)o1	none
CC(=O)NCC(=O)OCN1C(=O)c2ccccc2C1=O	none (no result: D1 allo mod)
OCc1cn(-c2ccccc2)nc1-c1ccc2c(c1)OCCO2	none (no result: mHtt clearance)
C=CCSc1nnc2c(n1)OC(c1cccnc1)Nc1ccccc1-2 (stereo not given)	none (no result: mHtt clearance)
